About 1,200 (55%) of roughly 2,200 compounds were called active. The limit is not given here; nearly all actives have IC50 up to about 92 µM. So high a share suggests a set chosen from earlier hits. The list shows a part of the results.
Assay: counter assay for TAg ATPase ADP read-out – biochemical, ADP-Hunter, fluorescence, counter-screen (AID 2501);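 also: purified T antigen ATPase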
Conditions: series mostly up to 100 µM

Compound | IC50
CCCCOC(=O)c1ccc(NC(=O)Nc2ccc(OC)c(OC)c2)cc1 | inactive
O=C(Cn1cnc2c(nnn2Cc2ccccc2)c1=O)Nc1ccc2c(c1)OCCO2 | inactive
Nc1cc(CN2C(=O)c3ccccc3C2=O)cc(Cl)c1O | 4.47 µM (active)
O=C(COC(=O)CSc1ccc([N+](=O)[O-])cc1)NCCc1ccccc1 | inactive
Cc1cccc(-c2ncc(CN3CCCC(CO)(Cc4ccccc4C)C3)cn2)c1 (configuration not stated) | inactive
COC(=O)Cc1cc(=O)n(-c2nc3ccccc3s2)[nH]1 | inactive
Cc1cc(=O)c2ccccc2s1 | inactive
C=CCn1c(SCC(=O)c2ccc(O)c(O)c2)nnc1-c1cccnc1 | 8.61 µM (active)
COc1cc(/C=C2/C(=N)N3C(=NC2=O)SN=C3S(C)(=O)=O)ccc1OS(=O)(=O)c1ccc(C)cc1 | inactive
O=C(/C=C/c1ccc2ccccc2n1)N1CCN(S(=O)(=O)c2ccccc2F)CC1 | inactive
CCC(C)N(C(=O)COC(=O)/C=C/c1ccc(O)c(OC)c1)C1CCS(=O)(=O)C1 (configuration not stated) | 19 µM (active)
COc1cc(/C=N/n2cnnc2)ccc1OC(=O)c1ccncc1 | 5.68 µM (active)
COc1cc(/C=N/Nc2ccnc(=O)[nH]2)ccc1O | 5.01 µM (active)
Cc1ccc(/C=N\NC(=O)COc2ccc(C)cc2[N+](=O)[O-])cc1 | 23.3 µM (active)
CCS(=O)(=O)C1=NN2C(=N)/C(=C\c3ccc(SCc4ccco4)o3)C(=O)N=C2S1 | inactive
COCc1ccc(C(=O)N2CCCC(CCC(=O)NCc3ccccc3F)C2)o1 (configuration not stated) | inactive
CC(=O)Nc1sc(N/N=C\c2ccco2)nc1-c1cccs1 | 74 µM (active)
CCOc1ccc(NC(=O)Cn2sc3nc(C)cc(C)c3c2=O)cc1 | inactive
COc1cc(/C=C2/C(=N)N3C(=NC2=O)SN=C3S(=O)(=O)C(C)C)ccc1OS(=O)(=O)c1ccccc1 | inactive
O=C(Cc1coc(-c2ccc(F)cc2)n1)NCc1ccccc1 | inactive
COc1cc(O)c(C(C)=O)c(CC(=O)O)c1 | inactive
COc1ccc(-n2c(SCC(=O)Nc3ccc(Cl)cc3)nc(O)c(Cc3ccccc3)c2=O)cc1 | inactive
N#CC1(NC(=O)COC(=O)c2cc(O)c3ccccc3c2O)CCCCC1 | inactive
CN1CCc2cccc3c2[C@@H]1Cc1ccc(O)c(O)c1-3 | inactive
CC(C)(C)c1ccc(OCC(O)CS(=O)(=O)c2ccccn2)cc1 (configuration not stated) | inactive
Cc1ccc(/C=C2/SC(=O)NC2=S)o1 | 4.25 µM (active)

Compound | IC50
O=C(NO)c1ccc(C(=O)N(C2CCCCC2)C2CCCCC2)cc1 | inactive
O=C(CCCCl)NC1=NN(c2ccccc2)C(=O)C1 | 12.6 µM (active)
O=C(Nc1ccc(O)cc1)C1CC=CCC1 (configuration not stated) | 6.87 µM (active)
COC/C=C/C1=CC2=CC(=O)C(C)(OC(=O)c3cnc4ccccc4n3)C(=O)C2=CO1 (configuration not stated) | inactive
COc1ccc(NC2CCCN(C(=O)c3ccncc3)C2)cc1 (configuration not stated) | 12 µM (active)
COc1ccc(N2CCC(CNC(=O)Nc3ccccc3)C2)cc1 (configuration not stated) | 8.01 µM (active)
N=C1/C(=C/c2ccc(Br)o2)C(=O)N=C2SC(CC(=O)N3CCCC3)=NN12 | inactive
COc1cc(-c2nc3cccc(C)n3c2NCC2CCCO2)ccc1O (configuration not stated) | 41.9 µM (active)
CCN(CC)c1ccc(-c2nc3cnccn3c2NC2CCCC2)cc1 | 12.1 µM (active)
C#CCOCCOCCOCCNc1nc(N2CCN(C(=O)CCCCCCCCCCNC(=O)[C@H](CCCCN)n3cc(C[C@@H](C)CC)nn3)CC2)nc(N2CCN(C(=O)CCCCCCCCCCNC(=O)[C@H](CCCCN)n3cc(C[C@@H](C)CC)nn3)CC2)n1 | inactive
Nc1c(/C=C2/C=CC(=O)C(O)=C2)c(=O)nc2sc(CC(=O)N3CCCCC3)nn12 | 10.5 µM (active)
O=C1CCCC(O)=C1C=Nc1ccc(O)cc1 | 4.6 µM (active)
CCNC(=O)COC(=O)/C=C/c1cccc(F)c1 | inactive
O=C1N/C(=C\c2ccc(O)cc2)C(O)=C1C=NCc1ccccc1 | 5.69 µM (active)
CC(=O)c1cccc(NC(=O)N2CCCC2C(=O)NCc2ccccc2)c1 (configuration not stated) | inactive
N#CC1=C(S)N(c2ccccc2)C(c2ccc(-c3ccc(Cl)c(Cl)c3)o2)NC1=O (configuration not stated) | inactive
O=C(CN1CCN(S(=O)(=O)c2ccc(F)cc2)CC1)c1ccc(O)c(O)c1 | 7.5 µM (active)
COc1ccc(O)c(C(=O)C2c3ccccc3C(=O)N2c2ccc(C)cc2)c1 (configuration not stated) | inactive
C=C1CC(C(=O)N/N=C/c2ccc(O)cc2)C1 | 5.39 µM (active)
N#CCCn1nc(-c2ccc(Br)cc2)cc1Nc1ccccc1NC(=O)C(F)(F)F | inactive
O/N=C(\c1ccc2c(c1)OCCO2)C1CCCCC1 | inactive
Cc1ccc(C(=O)Oc2oc(-c3ccccc3)nc2C=Nc2ccc(N(C)C)cc2)cc1 | inactive
COc1cc(C(C)=O)ccc1OCC(O)Cn1nc(C)c(C(C)=O)c1C (configuration not stated) | 49.1 µM (active)
Cc1c(N=C2C=C(Br)C(=O)C(Br)=C2)c(=O)n(-c2ccccc2)n1C | 50.9 µM (active)
O=C(c1ccc(Cl)cc1)C1CCCN(C(=O)c2csnn2)C1 (configuration not stated) | inactive
CC1=C(C#N)C(=O)N(C2CCS(=O)(=O)C2)C(=O)/C1=C\c1ccco1 (configuration not stated) | 82 µM (active)

— PubChem BioAssay AID2501 (Southern Research Specialized Biocontainment Screening …, 2010)
